Source: PubChem BioAssay (NCI)
Compounds without any hit were thinned out: in the full panel of roughly 83,000, 20% have a hit.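 Results are percent growth after 48 hours of single-concentration exposure. 100 means growth as in untreated cells, lower positive values show inhibition; negative values down to -100 show cell death.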 Active and inactive are the calls of the source. Rule for the calls: active = growth percent below 10; inactive = the rest.

What was measured:
Test in all cases: NCI-60 one-dose screen, 48 h (100 = growth as untreated, 0 = no growth, -100 = all killed)
NCI-H23 lung = tested on: NCI-H23 lung
NCI-H226 lung = tested on: NCI-H226 lung
NCI-H322M lung = details: 10 µM unless noted
HOP-62 NSCLC = tested on: HOP-62 NSCLC
NCI-H460 lung = tested on: NCI-H460 lung
HOP-92 NSCLC = tested on: HOP-92 NSCLC
NCI-H522 lung = tested on: NCI-H522 lung
A549/ATCC NSCLC = tested on: A549/ATCC NSCLC
786-0 renal = tested on: 786-0 renal
COLO 205 colon = tested on: COLO 205 colon
DU-145 prostate = tested on: DU-145 prostate
K-562 leukemia = tested on: K-562 leukemia
MALME-3M melanoma = tested on: MALME-3M melanoma
MDA-MB-231 breast = tested on: MDA-MB-231 breast
RXF 393 renal = tested on: RXF 393 renal
SF-268 CNS = tested on: SF-268 CNS
SF-295 CNS = tested on: SF-295 CNS
SF-539 CNS = tested on: SF-539 CNS
UACC-257 melanoma = tested on: UACC-257 melanoma
M14 melanoma = tested on: M14 melanoma

Measured: growth

CC(=O)/C=C/c1ccc(N(C)Cc2ccc(C(C)(C)C)cc2)cc1
active: NCI-H23 lung; 100 µM -10.1% | NCI-H226 lung; 100 µM -82.3% | NCI-H322M lung -64.5% [100 µM] | HOP-62 NSCLC; 100 µM -34.8% | NCI-H460 lung; 100 µM -63.7% | HOP-92 NSCLC; 100 µM -92.6% | NCI-H522 lung; 100 µM -76.4% | A549/ATCC NSCLC; 100 µM -48.6% | 786-0 renal; 100 µM -75% | COLO 205 colon; 100 µM -72% | DU-145 prostate; 100 µM 0.731% | K-562 leukemia; 100 µM -12.4% | MALME-3M melanoma; 100 µM -88.1% | MDA-MB-231 breast; 100 µM -70.6% | RXF 393 renal; 100 µM -90.6% | SF-268 CNS; 100 µM -76.8% | SF-295 CNS; 100 µM -30.4% | SF-539 CNS; 100 µM -69% | UACC-257 melanoma; 100 µM -76.5% | M14 melanoma; 100 µM -65.3%
inactive: NCI-H23 lung; 10 µM 75.5% | NCI-H226 lung; 10 µM 85.1% | HOP-62 NSCLC; 10 µM 97.6% | NCI-H460 lung; 10 µM 96.9% | HOP-92 NSCLC; 10 µM 77.3% | NCI-H522 lung; 10 µM 77.1% | A549/ATCC NSCLC; 10 µM 89.6% | 786-0 renal; 10 µM 97.3% | COLO 205 colon; 10 µM 113% | DU-145 prostate; 10 µM 96.6% | K-562 leukemia; 10 µM 59.5% | MALME-3M melanoma; 10 µM 89.3% | MDA-MB-231 breast; 10 µM 103% | RXF 393 renal; 10 µM 106% | SF-268 CNS; 10 µM 102% | SF-295 CNS; 10 µM 88.9% | SF-539 CNS; 10 µM 98.9% | UACC-257 melanoma; 10 µM 84.6% | M14 melanoma; 10 µM 79.5%

COc1ccc(C(=O)/C=C/c2ccc(OCc3ccc(Cl)cc3)cc2)cc1OC
inactive: NCI-H23 lung; 10 µM 84.1% | NCI-H23 lung; 100 µM 29.2% | NCI-H226 lung; 10 µM 87.1% | NCI-H322M lung 40.4% [100 µM] | HOP-62 NSCLC; 10 µM 104% | NCI-H460 lung; 10 µM 95.3% | HOP-92 NSCLC; 10 µM 104% | HOP-92 NSCLC; 100 µM 12.5% | NCI-H522 lung; 10 µM 82.5% | A549/ATCC NSCLC; 10 µM 85.9% | A549/ATCC NSCLC; 100 µM 13.7% | 786-0 renal; 10 µM 106% | COLO 205 colon; 10 µM 117% | COLO 205 colon; 100 µM 41.8% | DU-145 prostate; 10 µM 95.2% | DU-145 prostate; 100 µM 14.9% | K-562 leukemia; 10 µM 67.9% | K-562 leukemia; 100 µM 52.2% | MALME-3M melanoma; 10 µM 110% | MDA-MB-231 breast; 10 µM 110% | RXF 393 renal; 10 µM 110% | SF-268 CNS; 10 µM 100% | SF-268 CNS; 100 µM 14% | SF-295 CNS; 10 µM 98.4% | SF-295 CNS; 100 µM 16.2% | SF-539 CNS; 10 µM 106% | SF-539 CNS; 100 µM 32.5% | UACC-257 melanoma; 10 µM 94.3% | UACC-257 melanoma; 100 µM 35.4% | M14 melanoma; 10 µM 95.9% | M14 melanoma; 100 µM 54.4%
active: NCI-H226 lung; 100 µM -7.94% | HOP-62 NSCLC; 100 µM 5.95% | NCI-H460 lung; 100 µM 6.18% | NCI-H522 lung; 100 µM 2.45% | 786-0 renal; 100 µM -13.2% | MALME-3M melanoma; 100 µM -19.5% | MDA-MB-231 breast; 100 µM -22.5% | RXF 393 renal; 100 µM -2.05%
